Measurements published in publication PMC11006913.
Positions count from the first letter of the chain named.

Tests used:
Assay in all cases: PBM; 200 nM protein, PBS
Settings in all cases: dsDNA, one strand shown
SIX6 [1] = molecular target: T1, SIX6 (Homo sapiens, UniProt O95475 114-200, L167I)
T1 sequence: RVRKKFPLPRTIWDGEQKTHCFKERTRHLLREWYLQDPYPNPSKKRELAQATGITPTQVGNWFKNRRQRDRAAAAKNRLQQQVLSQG

SIX6 [2] = molecular target: T2, SIX6 (Homo sapiens, UniProt O95475 114-200, L143V)
T2 sequence: T1 sequence with L30V, I54L

SIX6 [3] = molecular target: T3, SIX6 (Homo sapiens, UniProt O95475 114-200, H141N)
T3 sequence: T1 sequence with H28N, I54L

SIX6 [4] = molecular target: T4, SIX6 (Homo sapiens, UniProt O95475 114-200, T165P)
T4 sequence: T1 sequence with T52P, I54L

SIX6 [5] = molecular target: T5, SIX6 (Homo sapiens, UniProt O95475 114-200, L167M)
T5 sequence: T1 sequence with I54M

SIX6 [6] = molecular target: T6, SIX6 (Homo sapiens, UniProt O95475 114-200, L143M)
T6 sequence: T1 sequence with L30M, I54L

SIX6 [7] = molecular target: T7, SIX6 (Homo sapiens, UniProt O95475 114-200, L143I)
T7 sequence: T1 sequence with L30I, I54L

SIX6 [8] = molecular target: T8, SIX6 (Homo sapiens, UniProt O95475 114-200, T165G)
T8 sequence: T1 sequence with T52G, I54L

SIX6 [9] = molecular target: T9, SIX6 (Homo sapiens, UniProt O95475 114-200, T139Q)
T9 sequence: T1 sequence with T26Q, I54L

SIX6 [10] = molecular target: T10, SIX6 (Homo sapiens, UniProt O95475 114-200, T165A)
T10 sequence: T1 sequence with T52A, I54L

SIX6 [11] = molecular target: T11, SIX6 (Homo sapiens, UniProt O95475 114-200, L167V)
T11 sequence: T1 sequence with I54V

SIX6 [12] = molecular target: T12, SIX6 (Homo sapiens, UniProt O95475 114-200)
T12 sequence: T1 sequence with I54L

SIX6 [13] = molecular target: T13, SIX6 (Homo sapiens, UniProt O95475 114-200, T165I)
T13 sequence: T1 sequence with T52I, I54L

Sequence | binding signal (SIX6 [1]) | binding signal (SIX6 [2]) | binding signal (SIX6 [3]) | binding signal (SIX6 [4]) | binding signal (SIX6 [5]) | binding signal (SIX6 [6]) | binding signal (SIX6 [7]) | binding signal (SIX6 [8]) | binding signal (SIX6 [9]) | binding signal (SIX6 [10]) | binding signal (SIX6 [11]) | binding signal (SIX6 [12]) | binding signal (SIX6 [13])
ATGTATCG | 11 upbm affinity estimate (log intensity, higher = more binding, comparable within an allelic series) | 10.3 upbm affinity estimate (log intensity, higher = more binding, comparable within an allelic series) | 11 upbm affinity estimate (log intensity, higher = more binding, comparable within an allelic series) | 10 upbm affinity estimate (log intensity, higher = more binding, comparable within an allelic series) | 10.6 upbm affinity estimate (log intensity, higher = more binding, comparable within an allelic series) | 10.8 upbm affinity estimate (log intensity, higher = more binding, comparable within an allelic series) | 10.4 upbm affinity estimate (log intensity, higher = more binding, comparable within an allelic series) | 11 upbm affinity estimate (log intensity, higher = more binding, comparable within an allelic series) | 11.1 upbm affinity estimate (log intensity, higher = more binding, comparable within an allelic series) | 11 upbm affinity estimate (log intensity, higher = more binding, comparable within an allelic series) | 10.7 upbm affinity estimate (log intensity, higher = more binding, comparable within an allelic series) | 10.9 upbm affinity estimate (log intensity, higher = more binding, comparable within an allelic series) | 10.8 upbm affinity estimate (log intensity, higher = more binding, comparable within an allelic series)
GCAGCCGC | 8.93 upbm affinity estimate (log intensity, higher = more binding, comparable within an allelic series) | 8.9 upbm affinity estimate (log intensity, higher = more binding, comparable within an allelic series) | 8.98 upbm affinity estimate (log intensity, higher = more binding, comparable within an allelic series) | 8.93 upbm affinity estimate (log intensity, higher = more binding, comparable within an allelic series) | 9.02 upbm affinity estimate (log intensity, higher = more binding, comparable within an allelic series) | 8.94 upbm affinity estimate (log intensity, higher = more binding, comparable within an allelic series) | 8.95 upbm affinity estimate (log intensity, higher = more binding, comparable within an allelic series) | 8.95 upbm affinity estimate (log intensity, higher = more binding, comparable within an allelic series) | 9.01 upbm affinity estimate (log intensity, higher = more binding, comparable within an allelic series) | 9.01 upbm affinity estimate (log intensity, higher = more binding, comparable within an allelic series) | 8.97 upbm affinity estimate (log intensity, higher = more binding, comparable within an allelic series) | 8.98 upbm affinity estimate (log intensity, higher = more binding, comparable within an allelic series) | 9.03 upbm affinity estimate (log intensity, higher = more binding, comparable within an allelic series)
TGATACCA | 11.3 upbm affinity estimate (log intensity, higher = more binding, comparable within an allelic series) | 10.5 upbm affinity estimate (log intensity, higher = more binding, comparable within an allelic series) | 11.3 upbm affinity estimate (log intensity, higher = more binding, comparable within an allelic series) | 9.8 upbm affinity estimate (log intensity, higher = more binding, comparable within an allelic series) | 10.7 upbm affinity estimate (log intensity, higher = more binding, comparable within an allelic series) | 11 upbm affinity estimate (log intensity, higher = more binding, comparable within an allelic series) | 10.6 upbm affinity estimate (log intensity, higher = more binding, comparable within an allelic series) | 11.5 upbm affinity estimate (log intensity, higher = more binding, comparable within an allelic series) | 11.3 upbm affinity estimate (log intensity, higher = more binding, comparable within an allelic series) | 11.4 upbm affinity estimate (log intensity, higher = more binding, comparable within an allelic series) | 11.1 upbm affinity estimate (log intensity, higher = more binding, comparable within an allelic series) | 11.2 upbm affinity estimate (log intensity, higher = more binding, comparable within an allelic series) | 11.1 upbm affinity estimate (log intensity, higher = more binding, comparable within an allelic series)
CATGATCA | 10.5 upbm affinity estimate (log intensity, higher = more binding, comparable within an allelic series) | 9.91 upbm affinity estimate (log intensity, higher = more binding, comparable within an allelic series) | 10.3 upbm affinity estimate (log intensity, higher = more binding, comparable within an allelic series) | 9.68 upbm affinity estimate (log intensity, higher = more binding, comparable within an allelic series) | 10.1 upbm affinity estimate (log intensity, higher = more binding, comparable within an allelic series) | 10.4 upbm affinity estimate (log intensity, higher = more binding, comparable within an allelic series) | 9.97 upbm affinity estimate (log intensity, higher = more binding, comparable within an allelic series) | 10.4 upbm affinity estimate (log intensity, higher = more binding, comparable within an allelic series) | 10.6 upbm affinity estimate (log intensity, higher = more binding, comparable within an allelic series) | 10.3 upbm affinity estimate (log intensity, higher = more binding, comparable within an allelic series) | 10.4 upbm affinity estimate (log intensity, higher = more binding, comparable within an allelic series) | 10.3 upbm affinity estimate (log intensity, higher = more binding, comparable within an allelic series) | 10.2 upbm affinity estimate (log intensity, higher = more binding, comparable within an allelic series)
GCCGCCCC | 9.02 upbm affinity estimate (log intensity, higher = more binding, comparable within an allelic series) | 9.06 upbm affinity estimate (log intensity, higher = more binding, comparable within an allelic series) | 8.99 upbm affinity estimate (log intensity, higher = more binding, comparable within an allelic series) | 9.17 upbm affinity estimate (log intensity, higher = more binding, comparable within an allelic series) | 9.05 upbm affinity estimate (log intensity, higher = more binding, comparable within an allelic series) | 9.03 upbm affinity estimate (log intensity, higher = more binding, comparable within an allelic series) | 8.92 upbm affinity estimate (log intensity, higher = more binding, comparable within an allelic series) | 9.03 upbm affinity estimate (log intensity, higher = more binding, comparable within an allelic series) | 8.98 upbm affinity estimate (log intensity, higher = more binding, comparable within an allelic series) | 9.08 upbm affinity estimate (log intensity, higher = more binding, comparable within an allelic series) | 8.99 upbm affinity estimate (log intensity, higher = more binding, comparable within an allelic series) | 8.93 upbm affinity estimate (log intensity, higher = more binding, comparable within an allelic series) | 9.05 upbm affinity estimate (log intensity, higher = more binding, comparable within an allelic series)
GCCGCGCA | 8.96 upbm affinity estimate (log intensity, higher = more binding, comparable within an allelic series) | 8.97 upbm affinity estimate (log intensity, higher = more binding, comparable within an allelic series) | 8.91 upbm affinity estimate (log intensity, higher = more binding, comparable within an allelic series) | 8.97 upbm affinity estimate (log intensity, higher = more binding, comparable within an allelic series) | 8.9 upbm affinity estimate (log intensity, higher = more binding, comparable within an allelic series) | 8.97 upbm affinity estimate (log intensity, higher = more binding, comparable within an allelic series) | 8.96 upbm affinity estimate (log intensity, higher = more binding, comparable within an allelic series) | 8.81 upbm affinity estimate (log intensity, higher = more binding, comparable within an allelic series) | 8.99 upbm affinity estimate (log intensity, higher = more binding, comparable within an allelic series) | 8.86 upbm affinity estimate (log intensity, higher = more binding, comparable within an allelic series) | 8.86 upbm affinity estimate (log intensity, higher = more binding, comparable within an allelic series) | 8.91 upbm affinity estimate (log intensity, higher = more binding, comparable within an allelic series) | 8.89 upbm affinity estimate (log intensity, higher = more binding, comparable within an allelic series)
